Here are results for 14 compounds from PubChem BioAssay (NCATS).

Experiment [1] can be described thus: NCATS anti-infectives library activity on HEK293 viability as a counter-qHTS vs the C. elegans viability qHTS (AID 1745854).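 Note: HEK293 cells exposed to compounds for 24 hr before the viability read; % is set by controls: 0 for no effect and ±100 for the full control effect.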 The procedure, abridged:
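Cytotoxicity in human HEK293 cells is measured by ATP-dependent CellTiter-Glo luminescence following a 24 hr incubation with titrated library compounds at 37C. Top final concentration is 41.7 uM.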

In experiment [2] the target is Glutathione peroxidase 1 (Homo sapiens) (UniProt P07203). Briefly: Primary qHTS Assay for Inhibitors of Recombinant Selenoprotein Glutathione Peroxidase 1 (GPX1) (AID 1845191). For activity, negative = inhibition: % is set by controls: 0 for no effect and ±100 for the full control effect. Note: nearly all actives have a fitted effect of over 65% in size. Put shortly: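 GR-coupled assay: compounds preincubated 30 min at room temperature with GPX1, then reaction started with CHP; final 10 nM GPX1, 1 mM GSH, 0.5 mM CHP, 0.5 mM NADPH, 100 nM GR, 0.01% BSA, pH 7.5 Tris buffer. NADPH fluorescence (340/450 nm) read at 0 and 15 min.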
On the technique in general: qHTS replaces the single test concentration by a dilution series.

Experiment [3] concerns the target Phospholipid hydroperoxide glutathione peroxidase GPX4 (Homo sapiens) (UniProt P36969). Briefly: Primary qHTS Assay for Inhibitors of Recombinant Selenoprotein Glutathione Peroxidase 4 (GPX4) (AID 1845192). For activity change, negative = inhibition: % is set by controls: 0 for no effect and ±100 for the full control effect. Note: nearly all actives have a fitted effect of over 65% in size. Put shortly:
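GR-coupled assay: recombinant GPX4 preincubated 30 min with compound at room temperature; final 200 nM GPX4, 1 mM GSH, 0.5 mM cumene hydroperoxide, 0.5 mM NADPH, 100 nM GR, 0.01% BSA, pH 7.5 Tris. NADPH fluorescence (340/450 nm) read at 0 and 15 min.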

The target in experiment [4] is Luciferin 4-monooxygenase (Photinus pyralis) (UniProt P08659). Nature of the experiment: Primary firefly luciferase (FLuc) qHTS assay for identification of artifact compounds. (AID 1845220).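 For activity change, negative = inhibition: plate controls were DMSO vehicle for no effect and no enzyme for full effect.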 Note: nearly all actives have a fitted effect of over 60% in size. The procedure, abridged:
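D-luciferin and ATP (10 uM each, final) in Tris acetate buffer pH 7.6 were incubated with compounds for 15 min at room temperature. The reaction was started with 10 nM Photinus pyralis luciferase and luminescence read after 5 min. Percent inhibition was fitted to a 4-parameter Hill equation.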

The subject of experiment [5] is Nanoluciferase (engineered Oplophorus gracilirostris luciferase). Briefly: Primary Nanoluciferase (NLuc) qHTS assay for identification of artifact compounds. (AID 1845222).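 Note: 0% = DMSO and -100% = no enzyme.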 Put shortly:
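Diluted conditioned medium from NLuc-expressing S16 cells treated with compounds for 15 min at room temperature, then Nano-Glo substrate added; luminescence read after 5 min. Percent inhibition versus no-enzyme and DMSO controls fitted to 4-parameter Hill equation.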

Experiment [6] is described as follows: Primary redox qHTS assay for identification of artifact compounds. (AID 1845223).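 Note: 0% = DMSO and 100% = reference compound.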 The procedure, abridged:
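Amplex Red (25 uM) and HRP (250 mU/mL) in HBSS, with compounds for 15 min, then 250 uM DTT for 30 min, room temperature, dark. Fluorescence 525/598 nm read; normalized to DMSO and 10 uM DA3003; Hill fit.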

In experiment [7] the target is Catechol O-methyltransferase (Homo sapiens) (UniProt P21964). Briefly: Confirmatory Screen for Target Class Profiling of Small Molecule Inhibitors of Methyltransferases (AID 1745852). For activity change, negative = inhibition: % is set by controls: 0 for no effect and ±100 for the full control effect. Conditions: MTase-Glo luminescence, SAH detection, recombinant enzyme; measured here: COMT max response; stronger effect = lower value.
Experiment [8] addresses Guanidinoacetate N-methyltransferase (Homo sapiens) (UniProt Q14353). Described as above. Conditions: activity change, negative = inhibition: at 57.3 µM (top of the series) unless noted.
Experiment [9] addresses Nicotinamide N-methyltransferase (Homo sapiens) (UniProt P40261). The experiment is described as above. Particulars: MTase-Glo luminescence, SAH detection, recombinant enzyme; measured here: NNMT max response; stronger effect = lower value.
The target of experiment [10] is Phenylethanolamine N-methyltransferase (Homo sapiens) (UniProt P11086). The experiment is described as above. Conditions: MTase-Glo luminescence, SAH detection, recombinant enzyme; measured here: PNMT max response; stronger effect = lower value.
Experiment [11] can be described thus: Primary fluorescence-based thiol-reactive (MSTI) qHTS assay for identification of artifact compounds. (AID 1845221).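 Note: thiol-reactive compounds lower the probe fluorescence signal; nearly all actives have a fitted effect of over 65% in size.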 Put shortly:
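One-hour, room-temperature, dark incubation of compound with 4 uM MSTI in PBS (pH 7.4, 2% DMSO) precedes a fluorescence read at 525 nm excitation, 598 nm emission; Hill-equation fitting yields concentration-response values.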

Experiment [12] in a line: NCATS anti-infectives library activity on the primary C. elegans qHTS viability assay (AID 1745855; calls by dose curve). Put shortly:
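Viability is taken from GFP fluorescence of PE254-GFP-FLuc C. elegans imaged by laser cytometry over 7 days. Ten L1 worms per well grow at 21 °C on TOP10 E. coli capsules with titrated compound; levamisole marks toxicity.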

The nature of experiment [13]: Viability counterscreen for antagonist of constitutive androstane receptor (CAR) against the NCATS DSHEA and TCM libraries (AID 1794837).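 Note: compound exposure lasted 24 h before viability reading; 0% is about no effect.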 Put shortly:
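Cell viability, CellTiter-Fluor, Ex/Em 405/540 nm, 1 h at 37C. HepG2-CYP2B6-hCAR, 2,500 cells/well; cpds + CITCO 48 uM final (antagonist mode), 24 h, 37C/5% CO2.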

A short description of experiment [14]: Viability counterscreen for agonist of constitutive androstane receptor (CAR) against the NCATS DSHEA and TCM libraries (AID 1794838). Note: 0% is about no effect. Put shortly: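 Viability by CellTiter-Fluor fluorescence, 405/540 nm, after 1 h at 37C. HepG2-CYP2B6-hCAR cells were exposed 24 h to test substances in presence of 0.75 uM PK11195 (final).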
Background: A counterscreen serves to expose hits that act by an unwanted route or on another target.

In experiment [15] the target is Nuclear receptor subfamily 1 group I member 3 (Homo sapiens) (UniProt Q14994). Nature of the experiment: Primary qHTS for agonist of constitutive androstane receptor (CAR) against the NCATS DSHEA and TCM libraries (AID 1794839).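 Note: HepG2 cells expressing human CAR with a CYP2B6 reporter plus PK11195 antagonist; 0% is about no effect.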 The procedure, abridged: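 Luminescence from ONE-Glo luciferase was the agonist read-out in HepG2-CYP2B6-hCAR cells exposed 24 h to test substances. Wells also held the CAR antagonist PK11195 at 0.75 µM final. Viability was by CellTiter-Fluor fluorescence.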

Experiment [16] is described as follows: HepG2 viability counterscreen (readout 2: ATP content) against the NCATS DSHEA and TCM libraries (AID 1794840). Note: 0% is about no effect. Put shortly: (§1)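 1,000 HepG2 cells/well, 4 h attach; compounds ~24 h, 37C/5% CO2. Readout 1: GF-AFC 25 uM final, 30 min, fluorescence 380/510 nm. Readout 2: CellTiter-Glo, 30 min RT, luminescence.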
The nature of experiment [17]: HepG2 viability counterscreen (readout 1: protease activity) against the NCATS DSHEA and TCM libraries (AID 1794841).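 Note: cells exposed to compounds for about 24 h before the protease read; 0% is about no effect.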 Put shortly:
as §1

The target of experiment [18] is Cytochrome P450 3A4 (Homo sapiens) (UniProt P08684). Briefly: qHTS for inhibitors of CYP3A4 against the NCATS DSHEA and TCM libraries (AID 1919971).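 Note: % is set by controls: 0 for no effect and ±100 for the full control effect; inhibition lowers luminescence from luciferin made by CYP3A4.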 The procedure, abridged:
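Light output from converted D-luciferin reports remaining CYP activity. Compounds preincubate with enzyme and substrate for 15 min; NADPH regeneration (1x final) runs the reaction for 30-45 min.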

Results filed as inconclusive are left out. Activity calls are given as the source filed them. Unless noted, calls come from the whole dose curve; as a rule, active = well fitted curve in the direction sought with a large enough effect; inconclusive = small, poorly fitted or top-dose-only effect, or another doubt; inactive = no such curve, though single readings can be large; an effect the other way counts as inactive or inconclusive.

Chain of Phospholipid hydroperoxide glutathione peroxidase GPX4 (Homo sapiens) (P36969 whole entry, looked up): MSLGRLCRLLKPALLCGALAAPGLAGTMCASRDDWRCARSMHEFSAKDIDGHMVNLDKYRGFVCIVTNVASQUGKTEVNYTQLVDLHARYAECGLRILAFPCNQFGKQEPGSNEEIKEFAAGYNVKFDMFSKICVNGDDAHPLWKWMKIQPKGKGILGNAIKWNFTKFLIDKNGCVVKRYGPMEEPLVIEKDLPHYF
Chain of Glutathione peroxidase 1 (Homo sapiens) (P07203 whole entry, looked up): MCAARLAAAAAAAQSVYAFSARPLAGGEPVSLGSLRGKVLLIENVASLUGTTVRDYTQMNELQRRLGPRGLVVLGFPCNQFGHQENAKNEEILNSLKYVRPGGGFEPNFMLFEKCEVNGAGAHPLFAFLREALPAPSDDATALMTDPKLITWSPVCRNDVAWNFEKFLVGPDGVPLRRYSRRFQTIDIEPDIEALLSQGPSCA
Chain of Phenylethanolamine N-methyltransferase (Homo sapiens) (P11086 whole entry, looked up): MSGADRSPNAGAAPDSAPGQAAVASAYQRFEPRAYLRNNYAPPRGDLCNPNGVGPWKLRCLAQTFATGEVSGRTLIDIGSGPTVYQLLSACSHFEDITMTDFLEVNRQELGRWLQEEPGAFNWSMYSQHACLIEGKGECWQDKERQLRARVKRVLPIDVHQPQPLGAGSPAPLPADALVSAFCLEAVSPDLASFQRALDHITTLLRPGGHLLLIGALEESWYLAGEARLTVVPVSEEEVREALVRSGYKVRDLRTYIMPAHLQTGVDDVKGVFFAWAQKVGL
Chain of Cytochrome P450 3A4 (Homo sapiens) (P08684 whole entry, looked up): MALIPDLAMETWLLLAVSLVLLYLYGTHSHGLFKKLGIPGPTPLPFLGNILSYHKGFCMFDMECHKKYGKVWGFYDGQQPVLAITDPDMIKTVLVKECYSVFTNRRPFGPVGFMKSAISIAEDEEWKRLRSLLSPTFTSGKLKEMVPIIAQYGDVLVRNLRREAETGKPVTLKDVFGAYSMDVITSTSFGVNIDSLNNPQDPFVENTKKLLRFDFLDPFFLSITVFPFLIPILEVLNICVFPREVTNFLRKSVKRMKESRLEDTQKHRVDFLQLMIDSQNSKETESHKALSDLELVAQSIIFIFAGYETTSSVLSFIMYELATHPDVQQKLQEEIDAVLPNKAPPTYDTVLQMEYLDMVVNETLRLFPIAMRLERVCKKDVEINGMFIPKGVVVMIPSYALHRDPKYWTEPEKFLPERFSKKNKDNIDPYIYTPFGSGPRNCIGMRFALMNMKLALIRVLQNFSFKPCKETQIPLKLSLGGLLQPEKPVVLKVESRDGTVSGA
Chain of Nuclear receptor subfamily 1 group I member 3 (Homo sapiens) (Q14994 whole entry, looked up): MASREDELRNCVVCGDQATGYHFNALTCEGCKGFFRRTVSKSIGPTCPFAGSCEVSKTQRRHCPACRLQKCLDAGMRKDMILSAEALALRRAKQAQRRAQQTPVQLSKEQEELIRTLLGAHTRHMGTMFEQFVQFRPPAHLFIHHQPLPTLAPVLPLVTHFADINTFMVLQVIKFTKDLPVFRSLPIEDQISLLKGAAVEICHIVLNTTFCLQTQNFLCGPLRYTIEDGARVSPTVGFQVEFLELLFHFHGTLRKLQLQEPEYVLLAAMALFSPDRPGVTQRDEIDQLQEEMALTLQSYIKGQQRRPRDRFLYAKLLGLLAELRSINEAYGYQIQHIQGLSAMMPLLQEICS
Chain of Catechol O-methyltransferase (Homo sapiens) (P21964 whole entry, looked up): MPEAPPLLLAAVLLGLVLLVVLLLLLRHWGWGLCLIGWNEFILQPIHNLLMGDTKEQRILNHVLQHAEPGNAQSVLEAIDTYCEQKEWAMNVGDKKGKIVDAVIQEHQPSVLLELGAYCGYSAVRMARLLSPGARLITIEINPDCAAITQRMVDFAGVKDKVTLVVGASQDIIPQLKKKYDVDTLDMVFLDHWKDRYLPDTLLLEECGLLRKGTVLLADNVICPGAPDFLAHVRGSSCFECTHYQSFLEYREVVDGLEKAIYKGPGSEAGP
Chain of Nicotinamide N-methyltransferase (Homo sapiens) (P40261 whole entry, looked up): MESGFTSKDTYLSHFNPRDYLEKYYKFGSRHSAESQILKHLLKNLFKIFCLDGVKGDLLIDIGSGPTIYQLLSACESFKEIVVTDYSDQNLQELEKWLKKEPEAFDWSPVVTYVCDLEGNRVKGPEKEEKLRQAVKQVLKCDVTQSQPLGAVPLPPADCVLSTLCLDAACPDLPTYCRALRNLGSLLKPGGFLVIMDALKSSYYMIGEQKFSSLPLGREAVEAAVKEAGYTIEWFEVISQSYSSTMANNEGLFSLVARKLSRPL

Regarding `C[C@H]1CO[C@@H]2Cn3cc(C(=O)NCc4ccc(F)cc4F)c(=O)c(O)c3C(=O)N12`, in [1], the outcome was “inactive”. In addition, the Potency result in [2], in [3], in experiment [4], in experiment [5] and in [6] was “inactive” each time.
`COc1cc2c(cc1-c1c(C)noc1C)ncc1[nH]c(=O)n(C(C)c3ccccn3)c12` (configuration not stated): the activity in [7] was -17.8%; in experiment [9], -29.4%; in experiment [10], 0.401%. In experiment [8], this compound yielded an activity change, negative = inhibition of 3.12%. Besides, the Potency result in experiment [3], in experiment [11], in [5] and in [6] was “inactive” in each case.
With `O=C(NCC1(c2nc(-c3ccccc3)cs2)CCOCC1)c1cccc(-c2noc(C(F)(F)F)n2)c1`, in experiment [1], the outcome was “inactive”. The Potency result in [2], in experiment [3], in experiment [4], in experiment [11], in experiment [5] and in experiment [6] was “inactive” in each case.
On to `Cn1nc(C(C)(C)C)cc1C(=O)N[C@@H](Cc1cccc(Cl)c1)C(=O)NCC#N`, for which, in [1], the outcome is “inactive”. Besides, the Potency result in experiment [12], in [2], in experiment [3], in experiment [4], in [11] and in experiment [5] was “inactive” throughout. Besides, in experiment [6], the Potency result was “inactive”.
Regarding `CO[C@H]1C[C@@H]2CC[C@@H](C)[C@@](O)(O2)C(=O)C(=O)N2CCCC[C@H]2C(=O)O[C@H]([C@@H](C)C[C@@H]2CC[C@@H](O)[C@H](OC)C2)CC(=O)[C@H](C)/C=C(\C)[C@@H](O)[C@@H](OC)C(=O)[C@H](C)C[C@H](C)/C=C/C=C/C=C/1C`, the outcome in experiment [1] was “inactive”. For the same compound, the Potency result in experiment [2], in [3], in experiment [4], in experiment [5] and in experiment [6] was “inactive” each time.
In the case of `CC1(C)S[C@@H]2[C@H](NC(=O)[C@H](N)c3ccccc3)C(=O)N2[C@H]1C(=O)OCOC(=O)[C@@H]1N2C(=O)C[C@H]2S(=O)(=O)C1(C)C`, the Potency entry in [2] was “inactive”.
With `Cc1cc(Nc2ccccc2C(=O)O)ccc1Cl`, the Potency result in experiment [2] was “inactive”.
As for `CCCCc1cc2c(=O)c(C(=O)OC)c[nH]c2cc1OCc1ccccc1`, the Potency result in experiment [2] and in [3] was “inactive” throughout.
Consider `CS(=O)(=O)OCCCNCCCOS(C)(=O)=O`, for which the Potency entry in [2] and in [3] was “inactive” throughout.
With `O=C(Cn1c(=O)sc2ccc(Cl)cc21)N1CCN(CCO)CC1`, the Potency entry in [2] and in experiment [3] was “inactive” in each case.
For the compound `O=P(O)(O)C(Sc1ccc(Cl)cc1)P(=O)(O)O`, the activity, negative = inhibition in [2] was 3.51% [at 0.4 µM] (inactive). Further, in [3], the outcome was “inactive [at 0.409 µM]”.
As for `O=C(O)CC(O)(CC(=O)O)C(=O)O`, the outcome in experiment [13], in [14], in experiment [15], in [16], in [17] and in [18] was “inactive” throughout. The Potency entry in experiment [2] and in [3] was “inactive” each time.
For `CC(C)(S)C(=O)N[C@@H](CS)C(=O)O`, the Potency result in experiment [2] and in experiment [3] was “inactive” throughout.
For `Cc1ccc(C2(O)CCN(CCCC(=O)c3ccc(F)cc3)CC2)cc1`, the Potency entry in experiment [2] and in experiment [3] was “inactive” in each case.
